What follows are sequences tested on THRa homodimer (NR concentration 90 nM) (assay: PBM binding z-score (relative to random genomic background probes); higher = stronger binding; sequences stand for … in GC…GCGATTGACAGCGTAGAATGAAGG).
Summary of the method: (§1)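 Custom Agilent 4×180K protein-binding microarrays carried double-stranded probes, each with a 34-nt variable region. These regions held direct-repeat seeds, single-nucleotide variants, half-site ablations and random human genomic background sequences. Ligand-free nuclear receptor dimers were incubated on the arrays for 1 h, antibodies against each partner (one per run) detected binding, and scanned fluorescence was regression-normalized. Binding z-scores take the random background probes as reference.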

Sequence	PBM binding z-score
TCTTGTAGATCAATAGAGGTCAAGAAAGTGCGCT	0.941
CCTTACGGGTCACTCCAGGTTATAACATCGGAGT	0.437
TCTTGTAGATCAAAAGTTAAGAAAGCCGAAGCCT	-1.33
TAGCCTAGGTCATGCGGGCCAGTATGGTGTCGGC	1.07
CGTCCAAGGTCAATGCTAGGTGAGTGAAAGCATT	2.34
TAGCCTGGGTCATTGGGCCAGTATAGTACGCATC	-0.547
TCTTGTAGATCAACAGAAGGTTAAGAAAGATCGA	-0.701
CGAACTAGGTCATCCAGGAAAGTGAATACATTGA	0.863
ATCTCTAGGTAACTAAGTTCAGTGAATGCCGAAC	0.66
CCTGCTAGGTGAATGGTCAGCTAAAGCAGCTCGC	-0.317
TCATATAGGTAAATGCTAGGTGGAAGTCCGATCT	-0.18
ACTAACAGGCCAAGTTTGGGTCACTCAAACAAAG	1.26
GCTAGTTGGTCAGTATAAGGTCACACACCGGTCG	5.46
CGAACTAGGTAAGAACAGGACAGTGAAGGATGAT	-0.177
CCGAGCAGGTTATGGGGCATTCAGGCAACGGTGA	0.0585
CCTACTGAGCCAAGGTCATTGATCAGTCAAAGCA	2.49
TCTACTAGGTCAACGATGGTCAGCTAATCTGCTA	1.37
CCTTACGGGTCACGCCAGGTTATAGCATCGGAGT	0.956
ACAGACAGGTGATGAAGGCAACTCAGGCTATCAT	-0.588
CCTAGTTGGTCAAGGGCACACACGCTATAGGTAC	0.605

Sequence	PBM binding z-score
ACTAGCAGGCCAAATTTGGGTCACTCAAACAAAG	0.758
CGTCCAAGGTCAATACTAGGTCAGTGAAAGCATT	3
ATACCAAGGTGATCGTGAGGTCGTGGATACTAAC	2.99
TCATATAGGTAAACAGCTGAAAGTCCGTAAGTTA	-0.236
TCCGCTAGGTCAACGATGGTCAGCTAATCTGCTA	1.03
ATCGCTAGGTAAAGATAGTTCAGTGAATGCAAAT	-0.407
CCTCGGAGGACAACAGGAGGTCAGAGCTGCCAGA	1.04
CGTCCAAGGTCATAGGAGGTAAGTGAAGACAGAT	2.43
TCGAGAAGGTTACCAATGGGGCATTCAGCTTTCT	-0.839
CCTTACGGGTCACTGACGGGTTATAGCATTTGGA	0.301
CAAACTAGGTCAATGGTCAAAGTCGAGCCAACCA	0.976
GCTAGTTGGTAAGTAAAAGGTCACACACCGGTCG	1.73
TAGCCTAGTTCATGGGCCAGTATACCACGCGAAC	0.00574
GCAGACAGGTGAAAAGCAGGTAACTCAGGGTGGC	-0.428
CGAACTAGGTTATCCAGGACAGTGAATACATTGA	1.19
ATCTCTAGGTAACAAGTTCAGAGAAAGAGAGGAC	0.815
GCTTACGGGTCAAAGGTTATAGCGTGAATAGAAT	0.134
ATACCAAGGTGATCGTGATGTCGTTGATACTAAC	0.541
CCTAGCAGGACAGGGTCACTCAAGCATTTCGCTT	1.44
TTAATGAGGTTATAAGATCAGGGAACGTTGCAAA	0.52

The sequences below were run on VDR homodimer (NR concentration 270 nM) in the same assay as above.
Summary of the method: as §1

Sequence	PBM binding z-score
TCTTGTAGATCAATAGAGGTCAAGAAAGTGCGCT	2.12
CCTTACGGGTCACTCCAGGTTATAACATCGGAGT	1.19
TCTTGTAGATCAAAAGTTAAGAAAGCCGAAGCCT	-0.181
TAGCCTAGGTCATGCGGGCCAGTATGGTGTCGGC	0.682
CGTCCAAGGTCAATGCTAGGTGAGTGAAAGCATT	2.15
TAGCCTGGGTCATTGGGCCAGTATAGTACGCATC	0.472
TCTTGTAGATCAACAGAAGGTTAAGAAAGATCGA	-0.188
CGAACTAGGTCATCCAGGAAAGTGAATACATTGA	1.12
ATCTCTAGGTAACTAAGTTCAGTGAATGCCGAAC	2.04
CCTGCTAGGTGAATGGTCAGCTAAAGCAGCTCGC	-0.841
TCATATAGGTAAATGCTAGGTGGAAGTCCGATCT	0.0417
ACTAACAGGCCAAGTTTGGGTCACTCAAACAAAG	0.351
GCTAGTTGGTCAGTATAAGGTCACACACCGGTCG	2.76
CGAACTAGGTAAGAACAGGACAGTGAAGGATGAT	-0.504
CCGAGCAGGTTATGGGGCATTCAGGCAACGGTGA	-0.392
CCTACTGAGCCAAGGTCATTGATCAGTCAAAGCA	3.65
TCTACTAGGTCAACGATGGTCAGCTAATCTGCTA	0.629
CCTTACGGGTCACGCCAGGTTATAGCATCGGAGT	0.985
ACAGACAGGTGATGAAGGCAACTCAGGCTATCAT	-0.37
CCTAGTTGGTCAAGGGCACACACGCTATAGGTAC	1.09

Sequence	PBM binding z-score
ACTAGCAGGCCAAATTTGGGTCACTCAAACAAAG	-0.0164
CGTCCAAGGTCAATACTAGGTCAGTGAAAGCATT	2.44
ATACCAAGGTGATCGTGAGGTCGTGGATACTAAC	1.78
TCATATAGGTAAACAGCTGAAAGTCCGTAAGTTA	0.162
TCCGCTAGGTCAACGATGGTCAGCTAATCTGCTA	-0.0724
ATCGCTAGGTAAAGATAGTTCAGTGAATGCAAAT	-0.0178
CCTCGGAGGACAACAGGAGGTCAGAGCTGCCAGA	1.21
CGTCCAAGGTCATAGGAGGTAAGTGAAGACAGAT	2.6
TCGAGAAGGTTACCAATGGGGCATTCAGCTTTCT	-0.528
CCTTACGGGTCACTGACGGGTTATAGCATTTGGA	0.822
CAAACTAGGTCAATGGTCAAAGTCGAGCCAACCA	0.812
GCTAGTTGGTAAGTAAAAGGTCACACACCGGTCG	1.63
TAGCCTAGTTCATGGGCCAGTATACCACGCGAAC	1.42
GCAGACAGGTGAAAAGCAGGTAACTCAGGGTGGC	-0.329
CGAACTAGGTTATCCAGGACAGTGAATACATTGA	0.455
ATCTCTAGGTAACAAGTTCAGAGAAAGAGAGGAC	2.72
GCTTACGGGTCAAAGGTTATAGCGTGAATAGAAT	1.44
ATACCAAGGTGATCGTGATGTCGTTGATACTAAC	0.117
CCTAGCAGGACAGGGTCACTCAAGCATTTCGCTT	1.5
TTAATGAGGTTATAAGATCAGGGAACGTTGCAAA	0.74
